Bioassay records: PubChem BioAssay, several laboratories
Peg3 prom inh – reduces Peg3 promoter-driven luciferase expression in HeLa; HeLa PEG-Prom luciferase reporter, luminescence, overnight; inhibition, % at 20 µM; 1.7% of 360,000 active; AID 588405;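 active means inhibition of at least 50% at 20 µM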
CF NFkB block – inhibitors of cystic fibrosis induced NF-kB; KKLEB NF-kB-GFP reporter, PAF-induced, GFP fluorescence overnight; inhibition, % at 5 µM; 0.86% of 360,000 active;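 active means at least 50% inhibition at 5 µM, scaled per plate between neutral and stimulator controls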;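 further: PAF is a Pseudomonas aeruginosa culture filtrate used as stimulus; plate controls were PAF-stimulated DMSO wells for no effect and unstimulated DMSO wells for full effect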
TRPM1 prom inh – reduces MITF-dependent TRPM1 promoter luciferase signal; 0.83% of 330,000 active; SK-MEL-5 TRPM1 promoter luciferase, 24 h; inhibition, % at 12.5 µM;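 active means mean inhibition across replicates of 60% or more, whatever share of single replicates reaches that level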
HIF-2a inh – inhibitors of HIF-2a; 786-0 RCC cells HIF-2a reporter, luciferase luminescence, overnight; inhibition, % at 18.8 µM; 0.72% of 360,000 active; AID 624352;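 active means inhibition of the luminescence signal of 40% or more relative to plate controls, in a single-dose primary screen at 18.75 µM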
KKLEB tox – CF airway cell cytotoxicity counter-screen | KKLEB CF airway cells viability, ATPlite luminescence, overnight; hits give low values; cells stimulated with P. aeruginosa culture filtrate | activity change (cytotoxicity), % at 5 µM | 0.36% of 360,000 active;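 active means corrected activity change at or below -50% at 5 µM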
ABHD5 PLIN5 PPI – inhibitors of human ABHD5-perilipin-5 interaction; inhibition, % at 4 µM; 0.78% of 360,000 active; Split G. princeps luciferase complementation, luminescence, 4 h; Q00G26+Q8WTS1;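 active means inhibition above the mean inhibition across every tested compound plus 3 SD, cut at about 22% in these data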;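 further: 0% = DMSO only wells and the 100% control is not disclosed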
Target sequence (Q00G26 whole entry, looked up): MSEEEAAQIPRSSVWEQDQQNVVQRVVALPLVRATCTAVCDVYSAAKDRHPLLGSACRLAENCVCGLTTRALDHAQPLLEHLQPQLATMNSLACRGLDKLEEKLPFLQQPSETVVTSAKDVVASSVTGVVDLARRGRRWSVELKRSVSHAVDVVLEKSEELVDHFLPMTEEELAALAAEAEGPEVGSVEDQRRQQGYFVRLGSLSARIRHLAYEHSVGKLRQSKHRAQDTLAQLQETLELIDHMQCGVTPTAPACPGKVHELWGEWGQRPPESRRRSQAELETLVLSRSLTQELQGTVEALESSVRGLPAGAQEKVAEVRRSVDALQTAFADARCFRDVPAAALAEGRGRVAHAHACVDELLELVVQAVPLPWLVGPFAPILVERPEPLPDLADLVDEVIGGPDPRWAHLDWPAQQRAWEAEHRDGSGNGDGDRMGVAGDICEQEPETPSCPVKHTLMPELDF
Target sequence (Q8WTS1 whole entry, looked up): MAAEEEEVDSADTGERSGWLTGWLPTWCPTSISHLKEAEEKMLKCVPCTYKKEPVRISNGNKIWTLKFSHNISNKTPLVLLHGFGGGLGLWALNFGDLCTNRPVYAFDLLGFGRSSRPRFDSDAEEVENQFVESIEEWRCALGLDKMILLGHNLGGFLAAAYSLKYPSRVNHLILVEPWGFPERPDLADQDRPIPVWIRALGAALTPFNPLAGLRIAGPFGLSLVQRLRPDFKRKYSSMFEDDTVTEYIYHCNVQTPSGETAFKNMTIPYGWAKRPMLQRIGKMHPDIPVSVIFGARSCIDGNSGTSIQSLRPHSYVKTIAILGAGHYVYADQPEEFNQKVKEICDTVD
Active calls of the source: *. This is a sample that favours compounds with a hit; in the whole collection about 3.1% have one here.

CN(C)CCCNc1nc2cc(-c3cccc(Cl)c3)sc2c(=O)n1C was read as Peg3 prom inh 91*, CF NFkB block -43, HIF-2a inh -54, KKLEB tox -9 and ABHD5 PLIN5 PPI 10.
CCOc1ccc2c(c1)-c1c(ssc1=S)C(C)(C)N2C(=O)c1ccco1 was read as Peg3 prom inh 31, CF NFkB block 53*, TRPM1 prom inh 43, HIF-2a inh 17, KKLEB tox -12 and ABHD5 PLIN5 PPI -4.
COc1ccc(CC(=O)NCc2nnc(SCC(=O)Nc3cccc(F)c3)n2C)cc1 was read as Peg3 prom inh -24, CF NFkB block -4, TRPM1 prom inh -7, HIF-2a inh -28, KKLEB tox 10 and ABHD5 PLIN5 PPI 2.
COc1ccc(/C(C)=N/NC2=NCCN2)cc1Cl was read as Peg3 prom inh 7, CF NFkB block 1, TRPM1 prom inh 2, HIF-2a inh 9, KKLEB tox 7 and ABHD5 PLIN5 PPI 0.
`FC(F)(F)c1ccccc1Cc1c(-c2ccccc2)nc2ccc(Cl)cn12` gave Peg3 prom inh -70, CF NFkB block 7, HIF-2a inh -158, KKLEB tox -14 and ABHD5 PLIN5 PPI -9.
For CC(C)CC1c2[nH]c3ccccc3c2CCN1C(=O)CCC(=O)N(C)C (centres undefined) the results were Peg3 prom inh -51, CF NFkB block -5, TRPM1 prom inh 11, HIF-2a inh -61, KKLEB tox 3 and ABHD5 PLIN5 PPI 4.
Screening Nc1cccc2nsnc12 returned Peg3 prom inh 7, CF NFkB block -12, TRPM1 prom inh -9, HIF-2a inh 11, KKLEB tox 8 and ABHD5 PLIN5 PPI -15.
c1ccc(OC2CCCCC2N2CCOCC2)cc1 (centres undefined) was read as Peg3 prom inh -11, CF NFkB block 5, HIF-2a inh 10, KKLEB tox 3 and ABHD5 PLIN5 PPI -3.
`Cc1cc(C(=O)COC(=O)c2ccc[nH]c2=O)c(C)n1-c1ccccc1F` gave Peg3 prom inh -57, CF NFkB block 7, TRPM1 prom inh 7, HIF-2a inh 45*, KKLEB tox 0 and ABHD5 PLIN5 PPI -6.
Screening Nc1nc(Nc2ccccc2)nc2ccccc12 returned Peg3 prom inh -202, CF NFkB block -5, TRPM1 prom inh -33, HIF-2a inh -143, KKLEB tox -22 and ABHD5 PLIN5 PPI 1.
CCCC(=O)Nc1ccc(C(=O)N/N=C/c2ccc([N+](=O)[O-])o2)cc1 was read as Peg3 prom inh -15, CF NFkB block -1, TRPM1 prom inh 25, HIF-2a inh 4, KKLEB tox 0 and ABHD5 PLIN5 PPI -2.
CC(=O)c1c(C)oc2ccc(N(C(C)=O)S(=O)(=O)c3ccc(Br)cc3)cc12 was read as Peg3 prom inh 47, CF NFkB block 10, TRPM1 prom inh 4, HIF-2a inh 7, KKLEB tox -12 and ABHD5 PLIN5 PPI 2.
CCCN1CCC(NCc2cn(C)nc2-c2ccc(Oc3ccccc3)cc2)CC1 was read as Peg3 prom inh 17, CF NFkB block 1, TRPM1 prom inh 86*, HIF-2a inh 6, KKLEB tox 0 and ABHD5 PLIN5 PPI 10.
`CCCCN(CCCC)CCNC(=O)CNC(=O)c1cccs1` gave Peg3 prom inh 0, CF NFkB block -7, TRPM1 prom inh 11, HIF-2a inh 14, KKLEB tox 11 and ABHD5 PLIN5 PPI 1.
`COc1ccc(C(=O)Nc2nc3cc4c(cc3s2)OCO4)c(OC)c1` gave Peg3 prom inh -204, CF NFkB block 49, TRPM1 prom inh -70, HIF-2a inh -308, KKLEB tox -54* and ABHD5 PLIN5 PPI 0.
`O=C(NCCCCc1ccccc1)c1ccccc1Br` gave Peg3 prom inh -14, CF NFkB block 8, HIF-2a inh -38, KKLEB tox 4 and ABHD5 PLIN5 PPI -1.
COc1cccc(-c2nn(-c3ccccc3)cc2C(=O)n2nnc3ccccc32)c1 was read as Peg3 prom inh 50*, CF NFkB block 10, TRPM1 prom inh 7, HIF-2a inh 14, KKLEB tox -22 and ABHD5 PLIN5 PPI 3.
CCc1c(C)sc(NC(=O)c2cc(-c3cc(OC)ccc3OC)on2)c1C#N was read as Peg3 prom inh 12, CF NFkB block 40, TRPM1 prom inh -8, HIF-2a inh 16, KKLEB tox -70* and ABHD5 PLIN5 PPI 4.
Screening COc1ccccc1N1CCN(Cc2cc(=O)oc3cc(C)cc(C)c23)CC1 returned Peg3 prom inh 10, CF NFkB block 10, HIF-2a inh 18, KKLEB tox -19 and ABHD5 PLIN5 PPI 0.
`Cc1ccc2cc(CN(CCCN(C)C)C(=S)NCc3ccccc3)c(=O)[nH]c2c1C` gave Peg3 prom inh 41, CF NFkB block 19, TRPM1 prom inh 8, HIF-2a inh 7, KKLEB tox -14 and ABHD5 PLIN5 PPI 23*.
For COc1ccc(C(=O)NCC(=O)N2CCN(c3ncccn3)CC2)cc1OC the results were Peg3 prom inh 3, CF NFkB block 28, TRPM1 prom inh 1, HIF-2a inh -1, KKLEB tox -13 and ABHD5 PLIN5 PPI 1.
Screening O=C(NCc1ccc2c(c1)OCO2)c1ccc(NC(=O)C2CCCO2)cc1 (centres undefined) returned Peg3 prom inh -15, CF NFkB block -5, TRPM1 prom inh 6, HIF-2a inh 5, KKLEB tox -3 and ABHD5 PLIN5 PPI 2.
`CN1CCN(C(=O)CCN2C(=O)/C(=C\c3ccccc3F)SC2=S)CC1` gave Peg3 prom inh 29, CF NFkB block 55*, TRPM1 prom inh -3, HIF-2a inh 2, KKLEB tox -4 and ABHD5 PLIN5 PPI -1.
`O=C(CN1C(=O)/C(=C/c2ccccc2)Sc2ccccc21)NCCCN1CCOCC1` gave Peg3 prom inh 12, CF NFkB block 8, TRPM1 prom inh -3, HIF-2a inh 4, KKLEB tox -9 and ABHD5 PLIN5 PPI 3.
For CC(C)(C)NC(=O)C(c1ccc(-c2ccccc2)cc1)n1c(=O)c(-c2ccccc2)nc2ccccc21 (centres undefined) the results were HIF-2a inh -33 and ABHD5 PLIN5 PPI -1.
Screening CC1(C)C/C(=N\NC(=S)Nc2ccccc2F)c2cc(O)ccc2O1 returned Peg3 prom inh 11, CF NFkB block 23, TRPM1 prom inh -36, HIF-2a inh 11, KKLEB tox 12 and ABHD5 PLIN5 PPI -18.
COc1ccc(NC(=O)c2oc3ccccc3c2NC(=O)COc2ccccc2OC)c(OC)c1 was read as Peg3 prom inh 3, CF NFkB block 54*, TRPM1 prom inh 8, HIF-2a inh -16, KKLEB tox -54* and ABHD5 PLIN5 PPI 3.
